# High-throughput results deposited in PubChem BioAssay by The Scripps Research Institute Molecular Screening Center.
# PLCg1 inh: blocks human PLC-gamma1 enzyme activity; P19174; purified PLC-gamma1, fluorogenic substrate, fluorescence; inhibition, % at 12.2 µM; hit rate 0.84% among 370,000; in the data active means inhibition above about 9.5%
# proKLK7 act: activates the human kallikrein-7 zymogen. P49862. hit rate 0.9% among 370,000. activation, % at 7 µM. purified proKLK7, EDANS-DABCYL substrate fluorescence; 100% is mature enzyme control, 0% vehicle;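 active means activation above the mean of all tested compounds plus 3 SD, computed per campaign excluding outliers beyond control limits, cut at about 13% in these data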
# ADAM17 inh: inhibits human ADAM17. P78536. recombinant ADAM17, EDANS/DABCYL FRET peptide cleavage. inhibition, % at 6.95 µM. hit rate 0.83% among 370,000;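 active means inhibition above the mean of compounds lying between control limits plus 3 SD, set per campaign, cut at about 8.5% in these data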;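 further: 0% = DMSO-only wells as the low control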
# Target sequence (P78536 215-824 limits assumed): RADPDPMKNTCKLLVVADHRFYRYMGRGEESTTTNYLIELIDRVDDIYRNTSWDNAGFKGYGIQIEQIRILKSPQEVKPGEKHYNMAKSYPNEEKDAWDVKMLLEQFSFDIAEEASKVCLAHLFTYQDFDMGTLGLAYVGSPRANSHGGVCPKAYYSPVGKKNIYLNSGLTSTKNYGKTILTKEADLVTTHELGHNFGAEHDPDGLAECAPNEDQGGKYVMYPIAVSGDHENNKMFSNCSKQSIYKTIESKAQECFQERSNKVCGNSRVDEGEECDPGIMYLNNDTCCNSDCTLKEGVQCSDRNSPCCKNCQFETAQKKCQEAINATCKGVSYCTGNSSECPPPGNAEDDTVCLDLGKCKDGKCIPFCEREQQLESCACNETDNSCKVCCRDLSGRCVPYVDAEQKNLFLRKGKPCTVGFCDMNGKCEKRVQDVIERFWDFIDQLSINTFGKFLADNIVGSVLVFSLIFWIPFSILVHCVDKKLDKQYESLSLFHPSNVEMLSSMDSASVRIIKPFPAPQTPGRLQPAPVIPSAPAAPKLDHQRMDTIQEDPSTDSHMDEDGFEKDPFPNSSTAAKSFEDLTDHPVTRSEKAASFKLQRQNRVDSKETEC
# ADAM10 inh: inhibits human ADAM10; inhibition, % at 7 µM; hit rate 0.62% among 370,000; recombinant ADAM10, EDANS/DABCYL FRET peptide cleavage, 3 h; AID 720582;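 active means inhibition above a per-campaign cutoff equal to the mean of compounds falling between control-based bounds plus 3 SD, cut at about 20% in these data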;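 further: 0% = DMSO wells while the 100% control is not disclosed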
# PLCb3 inh: inhibitors of human phospholipase C beta3 | Purified PLC-beta3, fluorogenic substrate, fluorescence | inhibition, % at 12.2 µM | hit rate 0.18% among 370,000 | AID 720704; in the data active means inhibition above about 11%;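 further: 0% = median of compound wells on plate and 100% = full blocker control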
# proKLK7 act conf: proKLK7 activation, confirmation | hit rate 68% among 3,200 | activation, % at 7 µM | purified proKLK7, EDANS-DABCYL substrate fluorescence; scaled: vehicle 0, mature enzyme 100 | shares compounds with proKLK7 act | AID 686949;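 active means activation, as change over the incubation, above the mean of all tested compounds plus 3 SD, cut at about 13% in these data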
# EDANS-DABCYL int: optically interferes with EDANS-DABCYL signal, flagging KLK7 hits; hit rate 80% among 3,200; activation, % at 7 µM; EDANS-DABCYL substrate fluorescence interference, no enzyme, 4 h; solvent 0%, active enzyme control 100%; AID 686952; shares compounds with proKLK7 act;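 active means activation above the all-compound mean plus 3 SD, ignoring values outside control-based bounds, cut at about 4.8% in these data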;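 further: value is the 4 h activation minus the activation read at time zero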
# Numbers without * were called inactive; i = inactive; · = no result given. In the library only some 2.9% were active in any assay of this set; here they are far more common.
SMILES,PLCg1 inh,proKLK7 act,ADAM17 inh,ADAM10 inh,PLCb3 inh,proKLK7 act conf,EDANS-DABCYL int
COCCN(CC(=O)Nc1cccc(C)c1C)C(=O)C1CCN(S(=O)(=O)c2ccccc2)CC1,-0.1,-0.4,-8.0,-8.7,-6.6,·,·
CC(C)(C)CN1CCN(CCCc2ccccc2)C(CCO)C1 (stereo not drawn),2.0,0.1,1.6,-9.1,-4.1,·,·
COc1ccc(CN2CCC(CNC(=O)Nc3ccccc3)CC2)cc1,3.5,0.5,0.8,2.1,2.3,·,·
COc1ccc(OC)c(/C=N/NC(=O)c2ccc(=O)[nH]n2)c1,-6.3,15.5*,-3.3,-8.6,-16.2,17.4*,19.9*
O=C(O)/C=C/C(=O)Nc1ccc(Oc2ccccc2)cc1,0.5,-0.3,0.4,-0.7,-6.0,·,·
COc1ccc2cc(C3=CC(=O)CCC3)ccc2c1,i,24.0*,-231.6,i,i,-46.9,-48.9
CCCSCCCNC(=O)Cn1nc(CC)n2c(cc3c(OC)cccc32)c1=O,-51.5,-0.4,-52.2,-227.1,-62.5,·,·
CC(=O)CC[C@@H]1CC[C@]2(CCCN(C(=O)C3CCCC3)C2)O1,-0.8,-0.5,-2.9,-4.6,-1.8,·,·
CC(C)C(NC(=O)Cc1ccccc1)C(=O)N1CCN(c2cccc(Cl)c2)CC1 (stereo not drawn),4.9,-0.8,-0.6,-5.4,-6.8,·,·
Cc1cc(=O)oc2c(CN3CCCCC3)c(O)ccc12,i,118.2*,i,i,i,71.3*,73.2*
NC(=O)c1nsc(C(=O)N(c2ccccc2)C(C(=O)NC2CCCCC2)c2ccc(O)cc2)c1N (stereo not drawn),-42.6,12.8*,-29.5,-126.8,-64.5,5.2,30.9*
COc1ccc(O)c(C(=O)c2cnn(C(=O)c3cccc(N(C)C)c3)c2)c1,-34.4,50.5*,-31.8,-105.0,-42.9,168.3*,156.8*
COc1cc(NC(=O)c2ccc3c(c2)S(=O)(=O)N=C2CCCCCN23)cc(OC)c1,-0.6,15.2*,1.1,-0.7,-4.1,6.5,1.0
CN(C)c1oc(/C=C/c2ccccc2)nc1C#N,i,58.1*,i,i,i,68.9*,61.7*
Cc1cc(NCCCO)n2c(nc3ccccc32)c1C#N,-231.3,14.8*,-202.9,i,-257.0,50.6*,70.0*
CC(=O)Nc1ccc(S(=O)(=O)NCCC(=O)OCC(=O)NCc2ccccc2)cc1,-0.2,0.5,-1.6,-3.2,-2.2,·,·
COc1ccc(O)c(C(=O)c2cnn(C(=O)c3cc(C)oc3C)c2)c1,-18.4,40.3*,-10.9,-18.4,-24.0,174.3*,143.8*
Cc1coc2c(C)c3oc(=O)c(CCC(=O)NCCC(=O)O)c(C)c3cc12,-43.4,7.7,-26.3,-61.8,-88.1,·,·
CN1CCN(CCCNC(=O)c2ccc3c(c2)N(Cc2ccc(F)cc2)CCS3)CC1,i,76.2*,i,i,i,-8.3,-15.2
CC1(C)CC(=O)C=C(Nc2ccccc2NC(=O)c2cc(Cl)ccc2F)C1,2.1,0.4,1.8,1.3,-1.1,·,·
Cc1cc(C)c2c(N)c(C(=O)Nc3nccs3)sc2n1,i,119.7*,i,i,i,-2.8,-10.9
COc1cc2c(C#N)c(N3CCN(C)CC3)nc(N)c2c(N)n1,i,65.2*,-327.7,i,i,48.4*,60.6*
O=C(Nc1cccc(O)c1)c1cc(-c2ccccc2Cl)on1,-1.1,0.2,1.4,9.0,-7.5,·,·
Cc1cc(=O)oc2c(CN3CC(C)OC(C)C3)c(O)c(Cl)cc12 (stereo not drawn),i,149.4*,i,i,i,67.2*,74.4*
CC(O)(c1ccc(F)c(F)c1)c1nc(-c2ccccc2)cs1 (stereo not drawn),3.1,-0.8,6.0,17.6,0.9,·,·
CN(C)C(=O)c1cnc(Cc2c[nH]c3ccccc23)c(I)c1,-0.1,0.1,2.5,-0.9,-0.3,·,·
COc1ccc(C2=CC(c3ccc(OC)c(OC)c3)n3nnnc3N2)c(OC)c1 (stereo not drawn),-243.0,15.8*,-8.2,-67.1,-291.5,10.9,-15.4
COc1cccc(Nc2nc3cc(OC)ccc3cc2C#N)c1,-11.6,29.4*,-65.9,-280.5,-18.4,56.0*,60.5*
